# PubChem BioAssay
# Results filed as inconclusive are left out. Activity calls are given as the source filed them. Unless noted, how the calls were made is not given here.
# Assays:
# [1] = rapamycin-like changes in RPL19A-GFP expression – cell-based, S. cerevisiae, multiplex flow cytometry, primary screen (AID 1862; in the data active means percent of DMSO control GFP below about 86%;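 further: lower values mimic rapamycin by blocking the RPL19A rise seen in DMSO cells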); settings: S. cerevisiae RPL19A-GFP strain, flow cytometry fluorescence, 3 h; at 10 µM; stronger effect = lower value
# [2] = TOR pathway GLN3 branch reporter MEP2-GFP changes – S. cerevisiae, multiplex flow cytometry, primary screen (AID 1867;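 active means GFP response, as percent of the DMSO control, above the screen-wide mean plus 3 SD, about 139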;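 further: median GFP channel fluorescence of barcode-gated MEP2-GFP cells measured by flow cytometry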); settings: S. cerevisiae MEP2-GFP strain, 3 h, at 10 µM, stronger effect = higher value
# [3] = TOR pathway RTG branch CIT2 reporter changes – S. cerevisiae, GFP fusion, multiplex flow cytometry, primary screen (AID 1870;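 active means percent response above a set limit, the screen-wide mean plus 3 SD, cut at about 130% in these data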;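 further: barcoded CIT2-GFP strain pooled with four other GFP strains with rapamycin as positive control; median GFP fluorescence per well over plate mean of DMSO wells so 100% = DMSO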); settings: S. cerevisiae CIT2-GFP expression, 3 h, at 10 µM, stronger effect = higher value
# [4] = TOR pathway LAP4-GFP level changes – S. cerevisiae, multiplex flow cytometry, primary screen (AID 1873;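 active means GFP signal, as percent of the solvent control, above the screen mean plus 3 SD, about 149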); settings: S. cerevisiae LAP4-GFP expression, 3 h, at 10 µM, stronger effect = higher value
# [5] = yeast AGP1-GFP level changes, GLN3 branch – cell-based, multiplex flow cytometry, S. cerevisiae, primary screen (AID 1887;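 active means GFP signal above the screen-wide mean plus 3 SD, that is over about 124.5% of the solvent control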;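 further: AGP1-GFP fusion strain of S. cerevisiae within a five-strain barcoded multiplex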); settings: 3 h, at 10 µM, stronger effect = higher value
# [6] = reduced mouse 2C T cell binding to pMHC/ICAM-1 vesicles – MLPCN validation set, flow cytometry, LFA-1/ICAM-1 modulator project, pilot screen (AID 2523;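 active means response below a set limit, under 55% cells CD8-positive and vesicle-bound, and CD8 cells' 90th-percentile brightness under 279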;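 on vesicle binding response: mean PE anti-B7-1 fluorescence of CD8+ cells relative to row control; 100% = QL9-loaded vesicles with DMSO vehicle in the same plate row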); settings: 2C mouse CD8+ T cells, at 7 µM, stronger effect = lower value; double positive events: measured here: CD8+/vesicle+ event percentage
# [7] = target: Integrin beta-1 (Homo sapiens) + Integrin alpha-4 (Homo sapiens) (UniProt P13612+P05556); assay: alpha4beta1 integrin LIBS antibody binding reduction – U937 cells, HUTS-21 mAb, flow cytometry, validation set, VLA-4 allosteric modulator project, pilot screen (AID 2674;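 active means inhibition above 50%, about 3 SD of the validation set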;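 further: antibody binding induced by the VLA-4 ligand LDV present at three times its Kd; 0% = LDV ligand with antibody and no compound and 100% = antibody without LDV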); settings: HUTS-21 LIBS mAb binding, at 6.7 µM, stronger effect = higher value
# [8] = calorie-restriction mimetic ROS inhibitors, yeast – validation compound set, pilot screen (AID 2706;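 active means superoxide response below 65% of plate, a cut near 3 SD across the whole screen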;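 further: yeast exposed to compound for one week at 30 degrees C before staining; 100% = mean of all compound wells on the same plate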); settings: S. cerevisiae aging, superoxide DHE fluorescence; at 10 µM; stronger effect = lower value
# [9] = target: Beta-adrenergic receptor kinase 1 (Homo sapiens) (UniProt P25098); assay: GRK2 binders displacing RNA aptamer, biochemical, validation, human GRK2, bead flow cytometry (AID 488806;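 active means aptamer binding inhibition above 30%, about 3 SD of noise from non-fluorescent compounds; inactive means inhibition at or below 30%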); settings: bead-bound GRK2, FAM-aptamer displacement, at 10 µM, stronger effect = higher value
# [10] = target: Beta-2 adrenergic receptor (Homo sapiens) (UniProt P07550); assay: agonist-induced loss of surface beta2AR – cell-based, FAP fluorogen, flow cytometry, validation set, pilot screen (AID 504459;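 active means percent response above 42, roughly 3 SD of non-fluorescent test compounds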;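 further: agonist-driven loss of surface beta2AR via internalization measured by FAP dye flow cytometry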); settings: Am2.2-beta2AR cells, at 10 µM, stronger effect = higher value
# [11] = target: AP-2 complex subunit beta (Homo sapiens) (UniProt P63010); assay: beta-arrestin/AP2 interaction blockers – biochemical, validation set, GST-AP2 beads, flow cytometry, pilot screen (AID 504541;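 active means inhibition above 54%, about 3 SD of non-fluorescent compounds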;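 further: AP2 carries R879A mutation and is captured from E. coli lysate; bead-bound FITC arrestin peptide fluorescence measuring arrestin peptide binding to AP2; 0% = DMSO wells and 100% = excess unlabeled arrestin peptide control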); settings: FITC arrestin peptide, at 10 µM, stronger effect = higher value
# [12] = cytosolic pH regulators acting via V-ATPase – S. cerevisiae, pHLuorin, HTS validation (AID 504600; in the data active means response above about 15%;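 further: plate controls were DMSO for no effect and reference compound for full effect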); settings: V-ATPase proton transport, at 10 µM, stronger effect = higher value
# [13] = test system: anti-desmoglein-3 scFv antibody binding to human DSG3; assay: blockers of pathogenic pemphigus antibody–desmoglein-3 binding – biochemical, validation compound set, bead-based, flow cytometry, pilot screen (AID 588368;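 active means binding below the plate cutoff, the plate median minus 3 SD, with a reading above zero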;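 further: signal is the median channel fluorescence of bead-bound GFP antibody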); settings: Protein G beads, DSG3-Fc, scFv-GFP binding, at 10 µM, stronger effect = lower value
# [14] = test system: Botulinum neurotoxin type F light chain protease (Clostridium botulinum); assay: Clostridium botulinum type F light chain protease inhibitors, microsphere substrate cleavage, validation (AID 588459); settings: multiplex microsphere protease substrate cleavage assay, flow cytometry; at 10 µM; stronger effect = higher value
# [15] = target: Botulinum neurotoxin type A (Clostridium botulinum) (UniProt P0DPI0); assay: BoNT/A light chain protease inhibitors, biochemical, multiplex microsphere flow cytometry, validation set (AID 588460); settings: at 10 µM, stronger effect = higher value
# [16] = target: Lethal factor (Bacillus anthracis) (UniProt P15917); assay: Bacillus anthracis lethal factor inhibition, microsphere flow cytometry protease assay, validation at 10 µM (AID 588461); settings: multiplex microsphere protease cleavage assay, stronger effect = higher value
# [17] = Nile Red efflux blockade in pump-expressing yeast – validation compound set, multiplex, phenotypic, pilot screen (AID 588506;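 active means efflux inhibition above 0.42, the validation set average plus 4 SD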;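 further: Nile Red retained in cells so higher fluorescence means more efflux inhibition; 0 = negative control wells and 1 = enniatin B 25 µM full block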); settings: S. cerevisiae pump-expressing triplex, Nile Red efflux flow cytometry; at 10 µM; stronger effect = higher value
# [18] = target: ATP-binding cassette sub-family B member 6 (Homo sapiens) (UniProt Q9NP58); assay: blockers of ABCB6-driven porphyrin uptake – K562-ABCB6 cells, flow cytometry, validation set, pilot screen (AID 588550;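 active means inhibition above the screen-wide mean plus 3 SD, about 51%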;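 further: 0% = DMSO wells and 100% = benzethonium chloride 70 µM positive control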); settings: K562-ABCB6 porphyrin accumulation, 1 h, at 10 µM, stronger effect = higher value
# [19] = AML differentiation inducers, ER-HoxA9 marrow cells – cell-based, GFP/MAC1 double positive, flow cytometry, validation set, primary screen (AID 588685;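 active means differentiation response of at least 50%, scaled between solvent and reference control, from cells with both markers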;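 further: compound exposure lasts four days before antibody staining and flow analysis; 0% = DMSO wells and 100% = 5 µM fulvestrant positive control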); settings: stronger effect = higher value
# Sequence of Botulinum neurotoxin type A (Clostridium botulinum) (P0DPI0 whole entry, looked up): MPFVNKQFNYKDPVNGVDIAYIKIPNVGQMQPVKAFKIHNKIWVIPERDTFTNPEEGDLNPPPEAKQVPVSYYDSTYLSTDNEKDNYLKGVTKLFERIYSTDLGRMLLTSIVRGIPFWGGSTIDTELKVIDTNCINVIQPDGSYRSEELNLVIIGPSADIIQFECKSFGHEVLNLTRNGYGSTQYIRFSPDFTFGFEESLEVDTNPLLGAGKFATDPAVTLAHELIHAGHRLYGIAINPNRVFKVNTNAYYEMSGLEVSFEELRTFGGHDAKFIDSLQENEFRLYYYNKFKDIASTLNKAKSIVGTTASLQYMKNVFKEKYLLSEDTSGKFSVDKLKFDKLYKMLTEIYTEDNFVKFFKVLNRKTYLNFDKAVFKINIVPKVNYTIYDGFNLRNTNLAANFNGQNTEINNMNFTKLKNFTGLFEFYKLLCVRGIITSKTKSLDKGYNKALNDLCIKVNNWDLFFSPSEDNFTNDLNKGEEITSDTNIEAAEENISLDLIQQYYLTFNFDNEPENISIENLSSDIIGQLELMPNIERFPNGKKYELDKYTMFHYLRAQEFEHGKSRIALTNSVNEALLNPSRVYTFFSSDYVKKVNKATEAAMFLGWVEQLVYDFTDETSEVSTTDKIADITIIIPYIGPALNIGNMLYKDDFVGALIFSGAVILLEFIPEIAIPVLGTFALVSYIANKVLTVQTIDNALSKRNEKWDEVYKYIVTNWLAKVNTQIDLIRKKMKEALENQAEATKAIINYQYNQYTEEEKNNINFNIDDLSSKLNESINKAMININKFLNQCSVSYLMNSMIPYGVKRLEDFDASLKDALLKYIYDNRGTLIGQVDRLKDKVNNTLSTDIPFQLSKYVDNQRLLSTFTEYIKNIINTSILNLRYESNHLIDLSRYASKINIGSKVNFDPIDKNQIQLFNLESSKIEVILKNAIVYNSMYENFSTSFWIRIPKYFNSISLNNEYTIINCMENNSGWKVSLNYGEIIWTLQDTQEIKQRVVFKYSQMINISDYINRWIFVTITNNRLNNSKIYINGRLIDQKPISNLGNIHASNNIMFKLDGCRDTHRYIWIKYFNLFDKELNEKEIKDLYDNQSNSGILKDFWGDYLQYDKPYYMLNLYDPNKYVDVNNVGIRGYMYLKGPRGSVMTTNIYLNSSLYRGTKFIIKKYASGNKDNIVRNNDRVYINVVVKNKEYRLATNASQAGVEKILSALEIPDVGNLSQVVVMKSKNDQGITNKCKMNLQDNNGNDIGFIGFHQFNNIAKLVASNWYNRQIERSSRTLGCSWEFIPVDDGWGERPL
# Sequence of ATP-binding cassette sub-family B member 6 (Homo sapiens) (Q9NP58 whole entry, looked up): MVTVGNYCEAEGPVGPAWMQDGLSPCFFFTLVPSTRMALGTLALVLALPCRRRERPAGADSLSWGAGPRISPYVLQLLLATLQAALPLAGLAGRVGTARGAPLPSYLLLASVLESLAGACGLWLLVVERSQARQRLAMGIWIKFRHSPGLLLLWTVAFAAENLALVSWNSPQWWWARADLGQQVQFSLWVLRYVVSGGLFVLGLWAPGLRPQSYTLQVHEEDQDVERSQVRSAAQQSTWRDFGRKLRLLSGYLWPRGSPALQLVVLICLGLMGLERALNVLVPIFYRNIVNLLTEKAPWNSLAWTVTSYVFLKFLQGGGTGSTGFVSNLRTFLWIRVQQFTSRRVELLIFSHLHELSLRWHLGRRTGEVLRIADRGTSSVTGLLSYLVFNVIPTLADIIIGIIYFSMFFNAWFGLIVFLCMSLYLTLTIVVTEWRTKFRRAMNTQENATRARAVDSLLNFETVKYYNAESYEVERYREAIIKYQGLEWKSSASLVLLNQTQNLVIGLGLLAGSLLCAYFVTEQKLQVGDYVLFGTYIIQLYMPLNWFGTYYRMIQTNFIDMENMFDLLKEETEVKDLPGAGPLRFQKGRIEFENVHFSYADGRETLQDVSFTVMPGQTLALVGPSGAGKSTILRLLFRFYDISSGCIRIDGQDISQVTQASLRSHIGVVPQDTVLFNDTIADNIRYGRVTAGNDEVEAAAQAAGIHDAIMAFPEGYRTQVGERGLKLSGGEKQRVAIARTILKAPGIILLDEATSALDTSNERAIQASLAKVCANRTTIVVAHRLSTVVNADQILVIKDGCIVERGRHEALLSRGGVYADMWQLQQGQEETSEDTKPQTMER
# Sequence of Beta-2 adrenergic receptor (Homo sapiens) (P07550 whole entry, looked up): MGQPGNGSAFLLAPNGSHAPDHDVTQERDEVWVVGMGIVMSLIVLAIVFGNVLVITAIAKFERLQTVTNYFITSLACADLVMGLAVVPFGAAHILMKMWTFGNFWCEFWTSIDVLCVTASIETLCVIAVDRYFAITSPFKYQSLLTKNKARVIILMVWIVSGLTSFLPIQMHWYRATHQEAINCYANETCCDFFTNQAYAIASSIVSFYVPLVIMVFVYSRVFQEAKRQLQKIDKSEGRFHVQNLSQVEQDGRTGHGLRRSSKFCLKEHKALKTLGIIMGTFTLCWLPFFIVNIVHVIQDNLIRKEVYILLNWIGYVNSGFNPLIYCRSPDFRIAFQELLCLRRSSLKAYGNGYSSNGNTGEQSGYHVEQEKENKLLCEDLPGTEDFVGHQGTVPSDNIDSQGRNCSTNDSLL
# Sequence of Beta-adrenergic receptor kinase 1 (Homo sapiens) (P25098 whole entry, looked up): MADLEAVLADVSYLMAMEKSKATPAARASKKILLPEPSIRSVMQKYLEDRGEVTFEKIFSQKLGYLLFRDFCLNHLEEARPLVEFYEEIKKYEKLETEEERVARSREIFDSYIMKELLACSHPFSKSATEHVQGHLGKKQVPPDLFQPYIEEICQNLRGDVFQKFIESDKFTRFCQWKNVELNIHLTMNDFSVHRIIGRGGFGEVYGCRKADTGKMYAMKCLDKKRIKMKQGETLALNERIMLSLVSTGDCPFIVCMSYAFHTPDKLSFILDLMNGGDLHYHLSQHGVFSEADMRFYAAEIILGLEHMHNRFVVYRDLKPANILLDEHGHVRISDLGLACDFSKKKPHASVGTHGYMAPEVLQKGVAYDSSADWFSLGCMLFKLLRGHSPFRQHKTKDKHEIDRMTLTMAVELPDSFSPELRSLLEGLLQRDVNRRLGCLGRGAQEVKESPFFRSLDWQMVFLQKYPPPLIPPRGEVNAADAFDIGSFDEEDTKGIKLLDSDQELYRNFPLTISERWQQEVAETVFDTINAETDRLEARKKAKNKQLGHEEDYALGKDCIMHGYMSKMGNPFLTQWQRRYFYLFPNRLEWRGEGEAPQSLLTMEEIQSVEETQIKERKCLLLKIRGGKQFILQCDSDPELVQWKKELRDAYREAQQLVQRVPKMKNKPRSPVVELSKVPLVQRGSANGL
# Sequence of AP-2 complex subunit beta (Homo sapiens) (P63010 whole entry, looked up, one chain of several): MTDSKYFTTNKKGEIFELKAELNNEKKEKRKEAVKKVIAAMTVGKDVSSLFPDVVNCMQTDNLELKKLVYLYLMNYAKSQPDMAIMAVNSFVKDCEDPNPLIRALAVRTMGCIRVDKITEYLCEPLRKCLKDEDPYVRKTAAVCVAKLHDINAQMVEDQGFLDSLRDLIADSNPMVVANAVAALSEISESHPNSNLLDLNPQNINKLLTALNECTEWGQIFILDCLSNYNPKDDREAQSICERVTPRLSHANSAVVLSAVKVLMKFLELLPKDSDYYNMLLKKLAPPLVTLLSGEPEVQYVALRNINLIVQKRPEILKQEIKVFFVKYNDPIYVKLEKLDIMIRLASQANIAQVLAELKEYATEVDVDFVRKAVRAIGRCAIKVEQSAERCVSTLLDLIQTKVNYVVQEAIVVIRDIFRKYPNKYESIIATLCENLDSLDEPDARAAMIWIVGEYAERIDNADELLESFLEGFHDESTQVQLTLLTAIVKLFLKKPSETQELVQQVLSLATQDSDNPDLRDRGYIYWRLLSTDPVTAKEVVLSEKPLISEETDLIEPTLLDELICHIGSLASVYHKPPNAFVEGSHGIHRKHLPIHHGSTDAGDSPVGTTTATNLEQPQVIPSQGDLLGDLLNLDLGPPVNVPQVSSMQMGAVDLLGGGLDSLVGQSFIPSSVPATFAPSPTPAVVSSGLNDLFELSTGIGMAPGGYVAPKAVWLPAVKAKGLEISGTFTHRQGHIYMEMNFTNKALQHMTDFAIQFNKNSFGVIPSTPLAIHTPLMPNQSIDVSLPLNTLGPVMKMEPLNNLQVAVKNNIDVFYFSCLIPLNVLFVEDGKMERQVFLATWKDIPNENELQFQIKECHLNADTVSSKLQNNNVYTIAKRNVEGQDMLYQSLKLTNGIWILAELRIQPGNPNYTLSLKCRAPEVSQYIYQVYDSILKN
# Sequence of Lethal factor (Bacillus anthracis) (P15917 whole entry, looked up): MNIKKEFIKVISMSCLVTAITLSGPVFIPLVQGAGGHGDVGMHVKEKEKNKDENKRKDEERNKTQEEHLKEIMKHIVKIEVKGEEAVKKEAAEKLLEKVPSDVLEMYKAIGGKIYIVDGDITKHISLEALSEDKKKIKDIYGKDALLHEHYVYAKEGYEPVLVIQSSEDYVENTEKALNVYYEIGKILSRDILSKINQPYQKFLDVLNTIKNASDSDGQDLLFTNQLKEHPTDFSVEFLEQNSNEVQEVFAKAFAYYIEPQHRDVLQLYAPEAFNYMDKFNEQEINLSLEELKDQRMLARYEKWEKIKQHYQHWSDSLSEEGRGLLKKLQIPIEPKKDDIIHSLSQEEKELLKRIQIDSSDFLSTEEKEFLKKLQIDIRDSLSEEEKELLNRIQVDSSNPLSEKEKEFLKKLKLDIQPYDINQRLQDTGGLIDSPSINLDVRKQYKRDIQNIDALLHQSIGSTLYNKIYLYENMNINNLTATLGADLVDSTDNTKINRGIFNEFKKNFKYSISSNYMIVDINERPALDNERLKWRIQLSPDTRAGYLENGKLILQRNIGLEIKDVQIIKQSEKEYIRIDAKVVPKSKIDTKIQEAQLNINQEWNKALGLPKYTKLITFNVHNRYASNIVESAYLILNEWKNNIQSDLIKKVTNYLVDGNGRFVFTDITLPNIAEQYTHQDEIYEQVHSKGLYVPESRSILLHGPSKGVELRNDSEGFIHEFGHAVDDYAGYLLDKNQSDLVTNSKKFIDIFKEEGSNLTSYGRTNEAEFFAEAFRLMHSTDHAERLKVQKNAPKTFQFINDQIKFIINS
SMILES,percent of DMSO control GFP [1],GFP response vs DMSO [2],percent response of DMSO control [3],GFP response vs DMSO [4],"GFP response, % of DMSO [5]",double positive events [6] [%],vesicle binding response [6],inhibition [7],superoxide response (% of plate) [8],aptamer binding inhibition [9],response [10],inhibition [11],response [12],binding (% of control) [13],inhibition [14],inhibition [15],inhibition [16],efflux inhibition (fraction of control) [17],inhibition [18],differentiation response [19]
C#CCN(C)C(C)Cc1ccccc1 (stereo not given),100% (inactive),108% (inactive),104% (inactive),88.7% (inactive),102% (inactive),62.5,225% (inactive),1.62% (inactive),97.6% (inactive),3% (inactive),-1.41% (inactive),-6.88% (inactive),3.03% (inactive),97.2% (inactive),-1% (inactive),-0.6% (inactive),3.9% (inactive),-0.1 (inactive),-12% (inactive),15.9% (inactive)
NNC(=O)c1ccc(Cl)cc1,102% (inactive),103% (inactive),104% (inactive),102% (inactive),102% (inactive),56.2,114% (inactive),0.25% (inactive),88.1% (inactive),-2% (inactive),7.16% (inactive),3.28% (inactive),3.19% (inactive),98.7% (inactive),-1.9% (inactive),0.4% (inactive),6.8% (inactive),-0.36 (inactive),-3% (inactive),2.74% (inactive)
Cc1ccsc1C(=O)C1CCCN(Cc2cc3ccccc3o2)C1 (stereo not given),102% (inactive),98.3% (inactive),114% (inactive),85.5% (inactive),102% (inactive),59.8,51.3% (inactive),8.88% (inactive),97.5% (inactive),1% (inactive),-13% (inactive),5.6% (inactive),-0.26% (inactive),96.9% (inactive),2.8% (inactive),-0.7% (inactive),-1% (inactive),-0.2 (inactive),-3% (inactive),-4.64% (inactive)
Cc1cc(OCc2cc(C(=O)O)oc2C)c2c3c(c(=O)oc2c1)CCCC3,104% (inactive),97.2% (inactive),114% (inactive),96.6% (inactive),101% (inactive),66.4,282% (inactive),7.85% (inactive),90.3% (inactive),4% (inactive),-5.78% (inactive),-4.24% (inactive),-0.71% (inactive),97.1% (inactive),-2% (inactive),-0.5% (inactive),-8.8% (inactive),-0.01 (inactive),6% (inactive),6.11% (inactive)
CC12CC[C@H]3[C@@H](CCC4(O)C[C@H](O)CCC34/C=N/NC(=O)Cc3ccccc3)C1(O)CCC2C1=CC(=O)OC1 (stereo not given in full),103% (inactive),101% (inactive),115% (inactive),92% (inactive),107% (inactive),65.3,204% (inactive),1.62% (inactive),111% (inactive),1% (inactive),-5.5% (inactive),-3.69% (inactive),1.22% (inactive),95% (inactive),3.5% (inactive),-0.2% (inactive),3.2% (inactive),0.08 (inactive),5% (inactive),0.24% (inactive)
C[C@]12CC[C@@H](O)C[C@@H]1CC[C@@H]1[C@@H]2CC[C@]2(C)C(=O)CC[C@@H]12,100% (inactive),99.7% (inactive),84.1% (inactive),147% (inactive),101% (inactive),62.8,118% (inactive),-2.43% (inactive),75.3% (inactive),3% (inactive),20.4% (inactive),-0.33% (inactive),-2.85% (inactive),99% (inactive),2% (inactive),-0.3% (inactive),-2.4% (inactive),-0.07 (inactive),0% (inactive),-4.57% (inactive)
Clc1ccc(COC(Cn2ccnc2)c2ccc(Cl)cc2Cl)cc1 (stereo not given),104% (inactive),111% (inactive),107% (inactive),120% (inactive),103% (inactive),62.7,183% (inactive),-1.09% (inactive),121% (inactive),3% (inactive),3.99% (inactive),16.5% (inactive),2.69% (inactive),105% (inactive),-1.3% (inactive),-0.4% (inactive),-7% (inactive),-0.28 (inactive),-31% (inactive),1.28% (inactive)
CCOc1ccc(C2C(C#N)=C(N)Oc3c2c(=O)oc2ccccc32)cc1 (stereo not given),104% (inactive),99.6% (inactive),102% (inactive),102% (inactive),101% (inactive),59.3,213% (inactive),9.13% (inactive),103% (inactive),4% (inactive),-0.19% (inactive),22.7% (inactive),-3.38% (inactive),104% (inactive),-0.4% (inactive),0.3% (inactive),0.5% (inactive),-0.13 (inactive),5% (inactive),-23.2% (inactive)
